Our source for the composite z-score and z-score values is PubChem BioAssay.

The test system of experiment [1] is Plasmodium falciparum Sir2 (PF13_0152, Sir2A). The experiment in a line: Plasmodium falciparum Sir2A binding compounds – biochemical, small-molecule microarray, 635 nm fluorescence, primary screen (AID 1098).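 Also: score merges spot fluorescence intensity with its signal-to-noise ratio.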 The note with it: fluorescence 635 nm, higher = more signal.
Experiment [2] in a line: probe aDKK1 binding to arrayed compounds – biochemical, biotinylated probe, 635/667 nm fluorescence, primary screen (AID 1099).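 Also: score merges 667nm spot fluorescence with signal to noise across triplicate slides.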 The note with it: small-molecule microarray, higher = more signal.
The nature of experiment [3]: probe aCHRDL2 binding to arrayed compounds – biochemical, biotinylated probe, 635/667 nm fluorescence, primary screen (AID 1100). The note with it: small-molecule microarray, higher = more signal.
Experiment [4] can be described thus: change in splice reporter luminescence, either direction, cell-based, HEK293, spliceosome inhibition project, primary screen (AID 1101).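 Also: HEK293 cells carrying a splicing-competent luciferase reporter gene; test concentration not given here.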 The note with it: HEK293 splicing luciferase reporter, 24 h, higher = more signal, called active from +8 up or from −8 down.
Experiment [5] has as its target Fibroblast growth factor 10 (Homo sapiens) (UniProt O15520). The experiment is described as follows: compounds binding fibroblast growth factor 10 – biochemical, small-molecule microarray, 635 nm fluorescence, primary screen (AID 1102). The conditions noted are these: FGF10 binding, fluorescence 635 nm, higher = more signal.
In experiment [6] the test system is glycogen synthase kinase-3 (GSK3A per assay name; protocol says GSK3B). The experiment is described as follows: compounds binding glycogen synthase kinase-3 – biochemical, small-molecule microarray, 635 nm fluorescence, GSK3A, primary screen (AID 1103). Also: the record names both GSK3A and GSK3B. The conditions noted are these: fluorescence 635 nm, higher = more signal.
Experiment [7] concerns the target Epidermal growth factor receptor (Homo sapiens) (UniProt P00533). The experiment in a line: compounds binding epidermal growth factor receptor – biochemical, small-molecule microarray, 635 nm fluorescence, primary screen (AID 1104).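 Also: score merges 667 nm emission intensity with spot signal to noise over triplicate slides.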 The note with it: EGFR binding, higher = more signal.
For experiment [8], the target named is Follistatin-related protein 3 (Homo sapiens) (UniProt O95633). The experiment is described as follows: compounds binding follistatin-related protein 3 – biochemical, small-molecule microarray, 635 nm fluorescence, primary screen (AID 1105).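 Also: score merges emission near 667 nm and signal to noise per printed spot across three slides.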 The note with it: FSTL3 binding, higher = more signal.
Chain of Follistatin-related protein 3 (Homo sapiens) (O95633 whole entry, looked up): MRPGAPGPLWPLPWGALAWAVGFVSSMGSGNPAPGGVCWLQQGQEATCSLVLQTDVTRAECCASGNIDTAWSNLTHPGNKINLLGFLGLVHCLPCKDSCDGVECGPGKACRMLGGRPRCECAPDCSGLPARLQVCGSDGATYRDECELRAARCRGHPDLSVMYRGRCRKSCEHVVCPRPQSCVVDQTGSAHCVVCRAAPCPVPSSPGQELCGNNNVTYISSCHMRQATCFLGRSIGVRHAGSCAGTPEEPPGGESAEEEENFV
Experiment [9] deals with Dickkopf-related protein 1 (Homo sapiens) (UniProt O94907). The experiment is described as follows: small molecules binding DKK1 protein – biochemical, small-molecule microarray, 635 nm fluorescence scan, primary screen (AID 1106).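 Also: score merges emission near 667 nm with signal to noise over three replicate slides.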 The note with it: higher = more signal.
Chain of Dickkopf-related protein 1 (Homo sapiens) (O94907 whole entry, looked up): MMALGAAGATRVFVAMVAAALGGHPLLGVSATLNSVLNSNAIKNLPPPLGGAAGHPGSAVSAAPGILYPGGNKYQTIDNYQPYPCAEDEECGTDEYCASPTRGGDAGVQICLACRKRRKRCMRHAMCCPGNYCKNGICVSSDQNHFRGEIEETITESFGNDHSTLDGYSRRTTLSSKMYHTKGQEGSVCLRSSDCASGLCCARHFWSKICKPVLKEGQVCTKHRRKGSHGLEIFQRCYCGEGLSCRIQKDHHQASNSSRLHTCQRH
Experiment [10] concerns Inhibin beta A chain (activin A). The experiment in a line: small molecules binding activin A – biochemical, small-molecule microarray, 635 nm fluorescence scan, primary screen (AID 1107).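 Also: mouse activin A protein probed at 4.33 µg/mL on printed slides; score merges bound-protein fluorescence near 667 nm with spot signal-to-noise.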 The conditions noted are these: INHBA, higher = more signal.
The test system of experiment [11] is Human papillomavirus type 1a protein E7 (residues 44-93). The experiment is described as follows: small molecules binding HPV E7 44-93 – biochemical, small-molecule microarray, residues 44-93, 635 nm fluorescence, primary screen (AID 1108).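 Also: E7 fragment applied at 1 µg/mL in TBST for 1 h at 4 C; score combines spot fluorescence with its signal to noise ratio.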 The note with it: fluorescence 635 nm, higher = more signal.
Experiment [12] can be described thus: hepatitis C replication reporter changes, two-sided – Huh7 cells, luciferase reporter, HCV replication inhibitor project, primary screen (AID 1109).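 Also: huh7 hepatoma cells harbouring a luciferase neomycin HCV replicon reporter; luciferase luminescence as measure of HCV replicon replication; test concentration not given here.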 The conditions noted are these: Huh7 HCV replicon luciferase reporter, 48 h; higher = more signal. (A reporter such as luciferase makes a cellular process visible.)
Experiment [13] deals with Left-right determination factor 2 (Homo sapiens) (UniProt O00292). The experiment in a line: small molecules binding LEFTY2 protein – biochemical, small-molecule microarray, 635 nm fluorescence scan, primary screen (AID 1110). The conditions noted are these: higher = more signal.
Chain of Left-right determination factor 2 (Homo sapiens) (O00292 whole entry, looked up): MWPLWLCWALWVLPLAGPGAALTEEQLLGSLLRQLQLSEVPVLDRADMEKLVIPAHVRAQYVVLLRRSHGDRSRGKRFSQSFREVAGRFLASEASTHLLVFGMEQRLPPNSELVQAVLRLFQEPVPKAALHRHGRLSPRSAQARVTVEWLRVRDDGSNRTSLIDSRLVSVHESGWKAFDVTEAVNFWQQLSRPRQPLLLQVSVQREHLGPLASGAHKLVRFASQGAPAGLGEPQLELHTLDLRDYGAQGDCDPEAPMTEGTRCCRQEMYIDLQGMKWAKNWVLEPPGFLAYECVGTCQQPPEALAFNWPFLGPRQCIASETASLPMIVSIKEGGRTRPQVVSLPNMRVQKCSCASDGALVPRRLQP
Experiment [14] has as its target Calmodulin-1 (Homo sapiens) (UniProt P0DP23). The experiment in a line: small molecules binding calmodulin-1 with EGTA – biochemical, small-molecule microarray, Cy5-labelled CALM1, profiling panel (AID 1111).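 Also: labelled calmodulin applied in Tris saline Tween buffer holding calcium plus EGTA and DTT.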 The conditions noted are these: Cy5-CALM1 binding fluorescence, higher = more signal.
The target is the same in experiment [15]. The experiment is described as follows: small molecules binding Ca-loaded calmodulin-1 – biochemical, small-molecule microarray, Cy5-labelled CALM1, plus calcium, artefact control for SMM control-protein annotation, profiling panel (AID 1112).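 Also: score merges spot fluorescence with signal to noise from triplicate slides.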 The conditions noted are these: Cy5-CALM1 binding fluorescence, higher = more signal.
Experiment [16] can be described thus: probe aWnt5a binding to arrayed compounds – biochemical, biotinylated probe, 635/667 nm fluorescence, primary screen (AID 1113).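 Also: score merges 667 nm fluorescence intensity with signal-to-noise per printed feature.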 The note with it: small-molecule microarray, higher = more signal.
Experiment [17] is described as follows: probe aShh binding to arrayed compounds – biochemical, biotinylated probe, 635/667 nm fluorescence, primary screen (AID 1114).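 Also: probe is biotin-labelled aShh protein from a stem cell growth factor screen; measures binding of labelled protein to compounds printed on the slide; score merges feature fluorescence at 667 nm with signal-to-noise.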 The note with it: small-molecule microarray, higher = more signal.
Experiment [18] can be described thus: probe aNog binding to arrayed compounds – biochemical, biotinylated probe, 635/667 nm fluorescence, primary screen (AID 1115).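 Also: probe is biotinylated aNog protein used at 0.15 µg/mL for 1 h at 4 C; z-score combines 667 nm fluorescence of each spot with its signal to noise.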 The note with it: small-molecule microarray, higher = more signal.
Experiment [19] concerns the target Torsin-1A-interacting protein 1 (Homo sapiens) (UniProt Q5JTV8). The experiment in a line: compound microarray binding of lysate hLAP1 – cell lysate, small-molecule microarray, COS7 lysate, 635/667 nm fluorescence, primary screen (AID 1116). The note with it: 635 nm fluorescence, higher = more signal.
The target of experiment [20] is Alpha-bungarotoxin (Bungarus multicinctus) (UniProt P60615). The experiment in a line: compounds binding labelled alpha-BTX control protein – biochemical, small-molecule microarray, Alexa647 label, 635/667 nm fluorescence, artefact control for SMM control protein annotation, profiling panel (AID 1117). The conditions noted are these: alpha-BTX-A647 binding fluorescence, higher = more signal.
Chain of Alpha-bungarotoxin (Bungarus multicinctus) (P60615 whole entry, looked up): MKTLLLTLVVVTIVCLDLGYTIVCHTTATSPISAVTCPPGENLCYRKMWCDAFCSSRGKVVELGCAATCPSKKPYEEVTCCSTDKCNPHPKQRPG

Calls of active or inactive are those of the source.

Chain of Fibroblast growth factor 10 (Homo sapiens) (O15520 whole entry, looked up): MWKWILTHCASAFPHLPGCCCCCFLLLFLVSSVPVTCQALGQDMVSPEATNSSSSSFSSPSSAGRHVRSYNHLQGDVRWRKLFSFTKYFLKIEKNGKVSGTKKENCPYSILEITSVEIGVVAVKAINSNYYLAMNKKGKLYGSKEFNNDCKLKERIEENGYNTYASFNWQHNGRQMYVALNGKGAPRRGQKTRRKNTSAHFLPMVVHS
Chain of Torsin-1A-interacting protein 1 (Homo sapiens) (Q5JTV8 whole entry, looked up): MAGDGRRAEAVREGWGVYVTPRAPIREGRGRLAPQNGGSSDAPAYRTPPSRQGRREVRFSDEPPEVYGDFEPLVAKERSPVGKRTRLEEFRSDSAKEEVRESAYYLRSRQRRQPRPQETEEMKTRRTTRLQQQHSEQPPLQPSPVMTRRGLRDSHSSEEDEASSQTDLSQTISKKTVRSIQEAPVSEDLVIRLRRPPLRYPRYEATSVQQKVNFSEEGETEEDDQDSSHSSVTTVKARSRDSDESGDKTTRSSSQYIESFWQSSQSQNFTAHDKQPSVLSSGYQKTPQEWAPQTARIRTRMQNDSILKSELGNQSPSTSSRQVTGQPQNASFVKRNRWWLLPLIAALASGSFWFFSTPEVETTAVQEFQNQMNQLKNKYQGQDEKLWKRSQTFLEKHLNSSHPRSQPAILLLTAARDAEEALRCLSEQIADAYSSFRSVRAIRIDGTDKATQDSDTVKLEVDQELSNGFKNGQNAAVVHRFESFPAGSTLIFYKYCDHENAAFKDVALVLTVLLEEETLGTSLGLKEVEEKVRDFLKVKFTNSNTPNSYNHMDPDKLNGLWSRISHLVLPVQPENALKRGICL
Chain of Epidermal growth factor receptor (Homo sapiens) (P00533 whole entry, looked up): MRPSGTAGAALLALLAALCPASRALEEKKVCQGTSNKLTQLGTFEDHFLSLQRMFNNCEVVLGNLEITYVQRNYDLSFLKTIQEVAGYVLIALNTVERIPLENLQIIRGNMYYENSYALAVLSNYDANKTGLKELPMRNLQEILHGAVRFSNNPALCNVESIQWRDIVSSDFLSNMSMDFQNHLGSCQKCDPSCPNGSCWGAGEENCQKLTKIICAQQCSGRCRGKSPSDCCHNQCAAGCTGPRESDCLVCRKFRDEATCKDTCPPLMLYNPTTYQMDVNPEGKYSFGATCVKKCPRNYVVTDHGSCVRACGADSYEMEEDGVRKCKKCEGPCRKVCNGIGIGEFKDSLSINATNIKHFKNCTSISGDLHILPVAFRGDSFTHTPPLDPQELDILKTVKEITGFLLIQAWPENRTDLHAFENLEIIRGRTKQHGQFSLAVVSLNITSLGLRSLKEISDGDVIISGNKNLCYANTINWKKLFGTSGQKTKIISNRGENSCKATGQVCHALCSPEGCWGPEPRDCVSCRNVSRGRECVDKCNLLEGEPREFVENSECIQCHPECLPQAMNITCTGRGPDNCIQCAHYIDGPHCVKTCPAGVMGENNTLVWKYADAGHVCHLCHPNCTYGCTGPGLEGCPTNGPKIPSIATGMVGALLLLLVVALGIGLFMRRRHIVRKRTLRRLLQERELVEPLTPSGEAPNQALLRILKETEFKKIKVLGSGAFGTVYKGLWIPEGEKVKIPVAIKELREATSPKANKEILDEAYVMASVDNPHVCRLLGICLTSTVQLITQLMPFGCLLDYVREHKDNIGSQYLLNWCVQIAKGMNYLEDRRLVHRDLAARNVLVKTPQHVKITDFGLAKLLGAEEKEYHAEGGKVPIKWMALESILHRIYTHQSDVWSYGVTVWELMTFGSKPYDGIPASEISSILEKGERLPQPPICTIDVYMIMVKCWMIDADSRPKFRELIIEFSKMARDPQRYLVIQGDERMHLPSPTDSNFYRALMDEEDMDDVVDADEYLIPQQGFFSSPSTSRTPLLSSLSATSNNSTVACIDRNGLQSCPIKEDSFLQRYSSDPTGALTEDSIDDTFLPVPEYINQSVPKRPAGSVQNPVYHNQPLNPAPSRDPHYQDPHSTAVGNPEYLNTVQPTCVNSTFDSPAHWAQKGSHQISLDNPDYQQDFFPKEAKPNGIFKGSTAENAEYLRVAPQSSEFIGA

Turning to `COc1ccc(-c2cc3c(c(CCc4ccccc4)n2)[Si](C(C)C)(C(C)C)O[C@H]3c2ccccc2)cn1`, the composite z-score in experiment [1] is -0.576; in [2], 0.0477; in [3] it was -0.12; in experiment [5] it was 0.332; in [6], -0.237; in [7], -0.0109. The composite z-score in experiment [8] was 0.362; in experiment [9], -0.0079; in experiment [10], 0.343; in experiment [11] it was -0.38; in experiment [13], 0.0069; in experiment [14], -0.0526. The composite z-score in experiment [15] is -0.517; in experiment [16], -0.12; in [17] it was -0.0192; in experiment [18], -0.158; in experiment [19] it was -0.309; in [20], 0.31. Moreover, the z-score in [4] is -0.879 (inactive); in experiment [12], -1.8.
Take `C=CCNC(=O)[C@@H]1[C@H]2C(=O)O[C@H](c3ccccc3)[C@H](c3ccccc3)N2[C@H](c2ccc(OCCO)cc2)[C@@]12C(=O)Nc1ccc(C#CCNC(N)=O)cc12`: the composite z-score in [1] was 1.05; in experiment [2], -0.123; in experiment [3], 0.584; in experiment [5], -0.385; in experiment [6], -0.402; in experiment [7], -1.13. For the same compound, the composite z-score is 0.16 in experiment [8]; -0.456 in [9]; 1.31 in experiment [10]; 1.24 in experiment [11]; -0.463 in experiment [13]; 1.47 in experiment [14]. Besides, the composite z-score is 0.472 in experiment [15]; -0.0051 in experiment [16]; -0.349 in experiment [17]; -0.361 in experiment [18]; 0.0307 in experiment [19]; 0.782 in experiment [20]. Besides, the z-score in experiment [4] is -0.0958 (inactive); in [12], -0.658.
Take `C=CCOC(=O)[C@@H]1[C@H]2C(=O)O[C@H](c3ccccc3)[C@H](c3ccccc3)N2[C@H](c2ccc(OCCOC(=O)[C@@H]3C[C@@H]4C(=O)N[C@@H](CC(C)C)C(=O)N4[C@@H]3c3ccc(O)cc3)cc2)[C@@]12C(=O)Nc1ccc(I)cc12`: the composite z-score was 1.03 in experiment [1]; -0.228 in [2]; -0.355 in experiment [3]; 1.37 in experiment [5]; 1.28 in experiment [6]; 0.817 in [7]. Further, the composite z-score in [8] amounted to 1.42; in experiment [9] it was 1.14; in experiment [10], 0.79; in experiment [11] it was 1.39; in [13], 1.26; in experiment [14] it was 0.751. The composite z-score in experiment [15] was 0.289; in [16], -0.263; in [17] it was -0.0793; in experiment [18] it was 1.12; in [19], -0.107; in [20] it was 1.44. In addition, the results for the z-score in [4] and in experiment [12] were -0.771 (inactive) and -0.432, respectively.
In the case of `COC(=O)[C@@]1(Cc2ccccc2)[C@H]2c3cc(C(=O)N(C)C)n(Cc4nc5ccccc5[nH]4)c3C[C@H]2CN1C(=O)c1ccccc1`, the composite z-score in experiment [1] is 0.88; in experiment [2], 0.52; in experiment [3] it was 1.21; in [5] it was 0.742; in experiment [6], 0.64; in experiment [7] it was 0.226. Also, the composite z-score was 0.841 in experiment [8]; -0.416 in experiment [9]; 0.893 in experiment [10]; 1.33 in experiment [11]; -0.4 in [13]; 0.492 in [14]. Besides, the composite z-score came out at 1.2 in [15]; 0.0328 in experiment [16]; 0.108 in experiment [17]; 2.16 in experiment [18]; 1.62 in [19]; 1.3 in experiment [20]. Besides, the z-score is -2.1 (inactive) in experiment [4] and 0.401 in experiment [12].
As to `C=C(COC)C(=O)CC[C@@H](OC(=O)c1ccccc1-c1ccccc1C(=O)O)c1ccccc1OCCO`, the composite z-score was 0.664 in [1]; -0.0934 in experiment [2]; 0.0182 in [3]; 1.65 in experiment [5]; 0.293 in experiment [6]; -0.0099 in experiment [7]. The composite z-score in experiment [8] was 0.474; in experiment [9], 0.902; in experiment [10] it was 1.34; in [11], 0.933; in [13] it was 0.585; in experiment [14] it was -0.537. Further, the composite z-score in experiment [15] is -1.2; in [16] it was -0.232; in [17], -0.17; in [18], 0.153; in [19], 3.7; in experiment [20], -0.217. For the same compound, the results for the z-score in [4] and in experiment [12] were -0.14 (inactive) and -1.91, respectively.
Turning to `C=CCN1C(=O)[C@]2(O[C@H](CCO)[C@@H]([Si](C)(C)c3ccc(OC)cc3)[C@@H]2C)c2cc(N3C(=O)c4ccccc4Oc4ccccc43)ccc21`, the composite z-score in experiment [1] is 1.16; in experiment [2], -0.252; in experiment [3], 0.117; in [5] it was 0.402; in experiment [6] it was 0.209; in experiment [7], 0.0038. In addition, the composite z-score in experiment [8] amounted to 0.255; in experiment [9] it was 0.107; in [10] it was 0.206; in [11], 1.3; in [13], 0.28; in experiment [14], 1.2. The composite z-score was 0.323 in [15]; -0.0203 in experiment [16]; -0.0709 in [17]; -0.158 in [18]; -0.0465 in experiment [19]; 0.378 in [20]. Also, the z-score is -1.38 (inactive) in experiment [4] and -5.05 in experiment [12].
